Measurements: the supplement of paper PMC11172423
Unmarked numbers belong to inactive results.

Tested on: Falciformispora senegalensis CBS197.79
Experiment: growth relative to untreated control; higher = less inhibition, active = 20 or less
Details: 100 µM
Outline: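 For each test, a hyphal fragment suspension of M. mycetomatis MM55 or F. senegalensis CBS197.79 was prepared in colourless RPMI 1640 with L-glutamine and MOPS at 68–72% transmission at 660 nm. Exposure to compound at 100 or 25 µM ran for 7 days at 37 °C in 96-well plates, followed by viability reading with MTS (2 h, 490 nm) or resazurin (600 nm). Growth corresponds to metabolic activity relative to the untreated growth control after correction of both with a blank of medium and dye.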

Q: For FC(F)(F)c1cc(Cl)cc(Nc2nc3cnc(OC4CCC4)cc3n2[C@@H]2CCNC2)c1, which growth is on record?
A: The growth was 108%.

Q: For CCC(CC)c1cccc(OC(=O)NC)c1.CCCC(C)c1cccc(OC(=O)NC)c1, which growth is on record?
A: The growth was 81.9%.

Q: CC(C)(C)Nc1cc2c(cn1)nc(Nc1cc(Cl)cc(C(F)(F)F)c1)n2C1CCNC1 (stereo not drawn) was tested. Which growth did it give?
A: Its growth is 14.1% (active).

Q: With CN1CCN(C(=O)O[C@H]2c3nccnc3C(=O)N2c2ccc(Cl)cn2)CC1 as the compound, how does the growth read?
A: The growth was 102%.

Q: CN(C)CCn1c(Nc2cc(Cl)cc(C(F)(F)F)c2)nc2cnc(NC3CCC3)cc21 was tested. Which growth did it give?
A: Its growth is 104%.

Q: With COc1ccc(Cc2nccc3cc(OC)c(OC)cc23)cc1OC as the compound, how does the growth read?
A: The growth was 104%.

Q: With CN1C(=O)C(C(=O)Nc2ccc(Cl)c(Cl)c2)C(=O)N(C)C1=O as the compound, how does the growth read?
A: Its growth is 84.5%.

Q: With CC1(C)C(C=C(Cl)Cl)C1C(=O)OCc1cccc(Oc2ccccc2)c1 (stereo not drawn) as the compound, how does the growth read?
A: The growth was 98.3%.

Q: Which growth does the source give for COc1ccc(CCN2CCC(Nc3nc4ccccc4n3Cc3ccc(F)cc3)CC2)cc1 here?
A: Its growth is 15% (active).

Q: For O=C(NC(=O)c1c(F)cccc1F)Nc1ccc(Cl)c(Oc2ncc(C(F)(F)F)cc2Cl)c1, which growth is on record?
A: Its growth is 84%.

Q: With COC(=O)N(C(=O)N1CO[C@@]2(C(=O)OC)Cc3cc(Cl)ccc3C2=N1)c1ccc(OC(F)(F)F)cc1 as the compound, how does the growth read?
A: Its growth is 96.3%.

Q: For CC1(C)C(C=C(Cl)Cl)C1C(=O)OC(C#N)c1ccc(F)c(Oc2ccccc2)c1 (stereo not drawn), which growth is on record?
A: Its growth is 73.5%.

Q: For Cc1sc2c(c1C)C(c1ccc(Cl)cc1)=N[C@@H](CC(=O)OC(C)(C)C)c1nnc(C)n1-2, which growth is on record?
A: Its growth is 97.4%.
